We go through seven compounds from PubChem BioAssay.

Several values for one entry are separate records, joined by “and”; a condition that tells them apart may be missing. Equal values may be shown once. For some of these results: Measured potencies and affinities stand elsewhere. Activity calls are given as the source filed them. Unless noted, no rule for the calls is given here.

By inhibition is commonly meant the change of the read-out against control, counted positive when it falls. In general, viability refers to a read-out of living cells in per cent, often relative to untreated cells.

Experiment [1] can be described thus: blockers of polyQ-driven CASP3 activation – cell-based (AID 1583). The note with it: polyglutamine-induced caspase-3 activation, cell assay; stronger effect = higher value;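 tested at 10 µM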.
The nature of experiment [2]: yeast 75Q aggregation reduction – 75Q-TubU reporter (AID 1593). The note with it: Yeast 75Q polyglutamine aggregation reporter.
A short description of experiment [3]: restoration of touch response, mutant HTT neurons – whole organism, C. elegans mechanosensory neurons, N-terminal huntingtin (AID 1599). Conditions: C. elegans polyQ-huntingtin mechanosensory neurons, stronger effect = higher value.
The nature of experiment [4]: blockers of cytochrome c efflux from mitochondria – biochemical, purified mitochondria (AID 1603).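 Also: mouse liver mitochondria challenged with calcium chloride; signal normalized to the plate average as 100%.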 Conditions: stronger effect = lower value.
The nature of experiment [5]: polyglutamine aggregate formation blockers (AID 1604). The note with it: polyglutamine-induced protein aggregation inhibition assay; stronger effect = higher value; tested at 2.5 µM.
A short description of experiment [6]: glutamate transport activators, MN-1 cells, MN-1 cell line (AID 1612).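 Also: tested at 1 µM final; 0% = mean of DMSO vehicle wells on each plate; positive means more glutamate uptake than control and negative means less.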 The note with it: MN-1 motor neuron cells, stronger effect = higher value.
Experiment [7] is described as follows: 75Q-TubH aggregate inhibition, S. cerevisiae, yeast (AID 1616). The note with it: S. cerevisiae 75Q-TubH polyglutamine aggregation suppression; stronger effect = higher value.
Experiment [8] in a line: P. berghei load reduction in hepatocytes – cell-based, HepG2, luciferase luminescence, HepG2 viability, primary screen (AID 624349; in the data active = parasite load remaining mostly below about 12%, no sharp cut-off; inactive = mostly above about 10%;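 also: 100% = mean of DMSO negative control wells on the same plate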). The note with it: P. berghei liver stage in HepG2, luciferase luminescence, concentration not given here; parasite load remaining: stronger effect = lower value; viability: measured here: HepG2 viability without parasites.
A short description of experiment [9]: EMT-state selective cytotoxicity in co-culture – imaging, PC-3E GFP, TEM4-18 mCherry, primary screen (AID 1345086;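 active = compounds killing one labelled cell type while sparing the other, by normalised counts and ratio limits, not self-fluorescent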;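 as to all read-outs here: cells exposed to compound for 72 h before imaging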;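 as to red/green cell ratio (normalised): normalised mesenchymal count divided by normalised epithelial count so high means epithelial killing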). The note with it: PC-3E GFP / TEM4-18 mCherry co-culture, imaging cell counts, at 1 µM; for red/green cell ratio (normalised): actives lie on both sides.
The test system of experiment [10] is Aerobactin synthetase IucA (Klebsiella pneumoniae hvKP1). The experiment in a line: IucA enzyme inhibition, primary screen, biochemical, Spectrum library (AID 1346200).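 Also: 100% = wells without compound and 0% = wells lacking enzyme.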 Conditions: malachite green pyrophosphate, A620, at 8 µM, stronger effect = lower value.
The nature of experiment [11]: viability loss with induced miR-34 in A549 – imaging, A549 dox-inducible miR-34, nuclei and caspase counts, primary screen (AID 1347080;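 active = compounds whose cell count with miR-34 switched on is under 0.7 times the count with it off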). Conditions: A549 miR-34 inducible, Hoechst nuclei count, 48 h.
Experiment [12] has as its target Mitogen-activated protein kinase 7 (Homo sapiens) (UniProt Q13164). The experiment in a line: Gal4-ERK5 driven luciferase induction – cell-based, HTS, primary screen (AID 1508626;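 active = luciferase signal above three times the same-plate solvent-only control wells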;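 also: luciferase driven by Gal4-ERK5 fusion binding five Gal4 sites before minimal TATA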). The note with it: HeLa Gal4-ERK5 transactivation, 18 h, at 5 µM, stronger effect = higher value.
Setting [13] is: measured here: epithelial PC-3E GFP cell survival.
Setting [14] is: measured here: mesenchymal TEM4-18 mCherry cell survival.
The mark [15] stands for this setting: measured here: relative caspase fold change +Dox/-Dox.
Setting [16] is: measured here: total cells with miR-34 induction, stronger effect = lower value.
[17] abbreviates: measured here: total cells without miR-34 induction.

Chain of Mitogen-activated protein kinase 7 (Homo sapiens) (Q13164 whole entry, looked up, the tested form may be a part): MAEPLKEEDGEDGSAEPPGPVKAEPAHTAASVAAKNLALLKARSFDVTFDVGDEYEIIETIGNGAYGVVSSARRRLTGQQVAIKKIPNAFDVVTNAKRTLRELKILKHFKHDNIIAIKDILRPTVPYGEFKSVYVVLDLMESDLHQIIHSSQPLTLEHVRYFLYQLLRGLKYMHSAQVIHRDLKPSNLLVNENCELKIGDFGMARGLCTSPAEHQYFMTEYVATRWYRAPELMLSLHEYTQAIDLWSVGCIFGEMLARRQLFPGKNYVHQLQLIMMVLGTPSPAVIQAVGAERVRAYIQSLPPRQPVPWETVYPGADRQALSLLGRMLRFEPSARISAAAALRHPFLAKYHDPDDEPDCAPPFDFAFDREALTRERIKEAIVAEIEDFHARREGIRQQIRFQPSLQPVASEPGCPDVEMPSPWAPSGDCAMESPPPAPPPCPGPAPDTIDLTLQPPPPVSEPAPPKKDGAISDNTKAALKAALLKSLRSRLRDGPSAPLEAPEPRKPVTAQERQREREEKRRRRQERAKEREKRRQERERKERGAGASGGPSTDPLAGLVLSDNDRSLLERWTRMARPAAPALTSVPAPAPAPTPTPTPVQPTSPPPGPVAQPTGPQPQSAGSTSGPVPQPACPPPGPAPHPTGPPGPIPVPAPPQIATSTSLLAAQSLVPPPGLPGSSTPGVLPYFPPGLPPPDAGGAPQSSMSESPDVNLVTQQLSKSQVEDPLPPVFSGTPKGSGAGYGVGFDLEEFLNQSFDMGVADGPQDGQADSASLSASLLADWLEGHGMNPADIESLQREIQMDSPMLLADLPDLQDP

On to `NC1C[C@H]1c1ccccc1` (stereo partly drawn), for which, in experiment [1], the inhibition was -1.78%. In experiment [2], this compound registered a score of 0.95. Further, the rescue above control in [3] stood at 2.94. For the same compound, the cytochrome c release ratio in experiment [4] worked out at 0.57. Besides, the inhibition of aggregation in experiment [5] is -4.08%. The compound also showed a glutamate uptake change in experiment [6] of 0.89%. The aggregation suppression score in [7] was found to be 1.29. In addition, the parasite load remaining in experiment [8] is 139% (inactive) and 41.7% (inactive). The viability in experiment [8] was 72.4% and 86.6%. In experiment [9], the red/green cell ratio (normalised) was 1.23 (inactive). The normalised cell number in experiment [9] (setting [13]) was 0.99; in experiment [9] (setting [14]), 1.22. In addition, the activity remaining in experiment [10] is 123% (inactive). Also, the fold change is 0.916 (inactive) in experiment [11] (stronger effect = lower value) and 1.81 in experiment [11] (setting [15]). Further, the cell count in experiment [11] (setting [16]) was 11800; in experiment [11] (setting [17]) it was 12900.

Turning to `COc1cccc([C@]2(O)CCCC[C@H]2CN(C)C)c1`, the red/green cell ratio (normalised) in experiment [9] is 1.34 (inactive). Also, the normalised cell number turned out to be 1.13 in experiment [9] (setting [13]) and 1.5 in experiment [9] (setting [14]). Moreover, the activity remaining in experiment [10] is 98.7% (inactive). The values for the fold change in experiment [11] (stronger effect = lower value) and in experiment [11] (setting [15]) were 0.9 (inactive) and 6.33, respectively. For the same compound, the cell count in experiment [11] (setting [16]) is 11600; in [11] (setting [17]), 12900.

On to `O=C1CC[C@@]2(O)[C@H]3Cc4ccc(O)c5c4C2(CCN3CC2CC2)[C@H]1O5`, for which the inhibition in [1] is -9.29%. For the same compound, the score in [2] came out at 1.49. The same compound showed a rescue above control in [3] of -6.2. Also, the cytochrome c release ratio in experiment [4] worked out at 1.27. Further, in experiment [5], the inhibition of aggregation worked out at 61.5%. In experiment [6], the glutamate uptake change amounted to 10.7%. The compound also came in with an aggregation suppression score in [7] of 1.53. Besides, the parasite load remaining in experiment [8] is 70.5% (inactive) and 73.3% (inactive). Further, the viability in [8] is 84.7% and 132%. Moreover, in [9], the red/green cell ratio (normalised) was 1.24 (inactive). Further, the figures for the normalised cell number in [9] (setting [13]) and in [9] (setting [14]) were 1.01 and 1.26, respectively. Besides, the activity remaining in experiment [10] was 104% (inactive). Besides, the figures for the fold change in [11] (stronger effect = lower value) and in [11] (setting [15]) were 0.853 (inactive) and 4.3, respectively. Further, the cell count in [11] (setting [16]) worked out at 11500; in experiment [11] (setting [17]), 13400.

`C=C(C)C1Cc2c(ccc3c(=O)c4c(oc23)COc2cc(OC)c(OC)cc2-4)O1` (stereo not drawn): the red/green cell ratio (normalised) in [9] is 0.91 (inactive). Further, the values for the normalised cell number in [9] (setting [13]) and in experiment [9] (setting [14]) were 0.94 and 0.86, respectively. Also, the activity remaining in experiment [10] was 126% (inactive). In experiment [12], the luciferase signal is 56 AU (inactive).

For `COc1cc2c(cc1OC)[C@@H]1C(=O)c3ccc4c(c3O[C@@H]1CO2)CC(C(C)C)O4` (stereo partly drawn), the red/green cell ratio (normalised) in experiment [9] was 1.13 (inactive). The normalised cell number in [9] (setting [13]) was 0.56; in experiment [9] (setting [14]), 0.64. Also, in experiment [10], the activity remaining is 114% (inactive).

For `O=C1C=CC(=O)c2ccccc21`, in experiment [9], the red/green cell ratio (normalised) was 0.81 (inactive). The normalised cell number is 1.25 in experiment [9] (setting [13]) and 1.02 in [9] (setting [14]). The activity remaining in experiment [10] was 105% (inactive). The luciferase signal in experiment [12] was 388 AU (active).

For the compound `CC1[C@H](C)OC(=O)CC(O)CC(O)CC(O)CCC(O)C(O)C[C@]2(O)CC(O)C(C(=O)O)C(CC(OC3O[C@H](C)[C@@H](O)[C@H](N)[C@@H]3O)/C=C/C=C/C=C/C=C/CC/C=C/C=C/[C@H](C)[C@H]1O)O2` (stereo partly drawn), the inhibition in experiment [1] turned out to be 3.51%. This compound also returned a score in [2] of -0.11. Also, the rescue above control in [3] was 3.77. Further, in [4], the cytochrome c release ratio is 0.93. The inhibition of aggregation in experiment [5] was determined as 30.3%. The compound also came in with a glutamate uptake change in experiment [6] of 9.44%. This compound returned an aggregation suppression score in experiment [7] of 0.00787. The parasite load remaining in experiment [8] is 87.6% (inactive) and 108% (inactive). For the same compound, the viability in experiment [8] is 71.5% and 89.6%. The red/green cell ratio (normalised) in [9] is 1.28 (inactive). The normalised cell number in experiment [9] (setting [13]) was determined as 0.98; in [9] (setting [14]), 1.25. For the same compound, in [10], the activity remaining is 89.3% (inactive). Besides, the fold change is 0.841 (inactive) in experiment [11] (stronger effect = lower value) and 0.89 in [11] (setting [15]). Also, the results for the cell count in experiment [11] (setting [16]) and in [11] (setting [17]) were 11200 and 13400, respectively.
